Assay results: PubChem BioAssay AID1159580 (chemical genetic matrix, 2015)
Where “and” joins values, the source holds several entries; their conditions need not be identical. Equal values may be shown once. Among all 5,500 compounds or so, about 2,000 (36%) were called active. Another 18% or so got no clear call; they are omitted. Cut-off read from the data, not from the text of the source: active = normalized growth mostly below about 0.91 (no sharp cut-off); inconclusive = no clear call, values can overlap the other calls; inactive = mostly above about 0.92. This is one part of the list.

Assay: chemical genetic growth profiling, strain panel (AID 1159580);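 note: tested at 20 µM; growth read once vehicle control cultures reached saturation at 30 °C; 1 = growth at the plate median or of vehicle wells; lower values mean less growth of the strain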
Details: growth OD

Measured: normalized growth

O=C(C1CCCCC1)N1CC(=O)N2CCc3ccccc3C2C1 (centres undefined)
inactive: S. cerevisiae deletion strains, locus YJR075W, strain HOC1, active compounds read low 1 | S. cerevisiae deletion strains, locus YKL009W, strain mrt4, active compounds read low 1.02 | S. cerevisiae deletion strains, locus YKL068W, active compounds read low 1 | S. cerevisiae deletion strains, locus YKL085W, strain MDH1 (second series), active compounds read low 1.01 | S. cerevisiae deletion strains, locus YKL085W, strain MDH1, active compounds read low 1.01 | S. cerevisiae deletion strains, locus YKL160W, strain elf1, active compounds read low 1.01 | S. cerevisiae deletion strains, locus YKL190W, strain CNB1, active compounds read low 1 | S. cerevisiae deletion strains, locus YKR001C, strain vps1, active compounds read low 1.01 | S. cerevisiae deletion strains, locus YKR026C, strain gcn3, active compounds read low 1.01 | S. cerevisiae deletion strains, locus YKR091W, strain srl3, active compounds read low 1.01 | S. cerevisiae deletion strains, locus YLL001W, strain dnm1, active compounds read low 1.06 | S. cerevisiae deletion strains, locus YLL026W, active compounds read low 1.01 | S. cerevisiae deletion strains, locus YLL041C, strain sdh2, active compounds read low 0.995 | S. cerevisiae deletion strains, locus YLR027C, strain aat2, active compounds read low 0.984 | S. cerevisiae deletion strains, locus YLR039C, strain RIC1, active compounds read low 1.01 | S. cerevisiae deletion strains, locus YLR058C, strain SHM2, active compounds read low 1 | S. cerevisiae deletion strains, locus YLR102C, strain apc9, active compounds read low 1.01 | S. cerevisiae deletion strains, locus YLR113W, strain HOG1, active compounds read low 1.01 | S. cerevisiae deletion strains, locus YLR221C, strain rsa3, active compounds read low 1.03 | S. cerevisiae deletion strains, locus YLR258W, strain gsy2, active compounds read low 1.03 | S. cerevisiae deletion strains, locus YLR262C, strain YPT6 (second series), active compounds read low 1.04 | S. cerevisiae deletion strains, locus YLR262C, strain YPT6, active compounds read low 1.02 | S. cerevisiae deletion strains, locus YLR268W, strain sec22, active compounds read low 1.03 | S. cerevisiae deletion strains, locus YLR320W, strain mms22, active compounds read low 1.02 | S. cerevisiae deletion strains, locus YLR330W, strain CHS5, active compounds read low 1.01 | S. cerevisiae deletion strains, locus YLR342W, strain FKS1 (second series), active compounds read low 1.01 | S. cerevisiae deletion strains, locus YLR342W, strain FKS1, active compounds read low 1.01 | S. cerevisiae deletion strains, locus YLR357W, strain rsc2, active compounds read low 0.998 | S. cerevisiae deletion strains, locus YLR370C, strain arc18, active compounds read low 1.02 | S. cerevisiae deletion strains, locus YLR371W, strain rom2, active compounds read low 1.01 | S. cerevisiae deletion strains, locus YLR384C, strain iki3, active compounds read low 1.01 | S. cerevisiae deletion strains, locus YLR418C, strain cdc73, active compounds read low 1.01 | S. cerevisiae deletion strains, locus YML016C, strain PPZ1, active compounds read low 0.999 | S. cerevisiae deletion strains, locus YML032C, strain rad52, active compounds read low 1.01 | S. cerevisiae deletion strains, locus YML120C, strain ndi1, active compounds read low 1.04 | S. cerevisiae deletion strains, locus YML124C, strain tub3, active compounds read low 1 | S. cerevisiae deletion strains, locus YMR058W, strain fet3, active compounds read low 1 | S. cerevisiae deletion strains, locus YMR078C, strain ctf18, active compounds read low 0.997 | S. cerevisiae deletion strains, locus YMR125W, strain sto1, active compounds read low 1.02 | S. cerevisiae deletion strains, locus YMR129W, active compounds read low 1.01 | S. cerevisiae deletion strains, locus YMR205C, strain PFK2, active compounds read low 1.02 | S. cerevisiae deletion strains, locus YMR223W, strain ubp8, active compounds read low 0.987 | S. cerevisiae deletion strains, locus YMR231W, strain pep5, active compounds read low 1 | S. cerevisiae deletion strains, locus YMR263W, strain SAP30, active compounds read low 1 | S. cerevisiae deletion strains, locus YMR307W, strain GAS1, active compounds read low 1 and 0.995 | S. cerevisiae deletion strains, locus YNL067W, strain RPL9B, active compounds read low 1 | S. cerevisiae deletion strains, locus YNL071W, strain lat1, active compounds read low 0.996 | S. cerevisiae deletion strains, locus YNL153C, strain GIM3, active compounds read low 1.03 | S. cerevisiae deletion strains, locus YNL175C, strain NOP13, active compounds read low 1.01 | S. cerevisiae deletion strains, locus YNL183C, strain NPR1, active compounds read low 0.96 | S. cerevisiae deletion strains, locus YNL197C, strain WHI3, active compounds read low 1.01 | S. cerevisiae deletion strains, locus YNL209W, strain ssb2, active compounds read low 1 | S. cerevisiae deletion strains, locus YNL224C, strain SQS1, active compounds read low 1.02 | S. cerevisiae deletion strains, locus YNL233W, strain BNI4, active compounds read low 0.995 | S. cerevisiae deletion strains, locus YNL248C, strain rpa49, active compounds read low 0.893 | S. cerevisiae deletion strains, locus YNL250W, strain rad50, active compounds read low 1.01 | S. cerevisiae deletion strains, locus YNL271C, strain bni1, active compounds read low 1 | S. cerevisiae deletion strains, locus YNL298W, strain CLA4, active compounds read low 1.01 | S. cerevisiae deletion strains, locus YNL307C, strain MCK1, active compounds read low 1.02 | S. cerevisiae deletion strains, locus YNL322C, strain KRE1 (second series), active compounds read low 1.02 | S. cerevisiae deletion strains, locus YNL322C, strain KRE1, active compounds read low 1 and 1.01 | S. cerevisiae deletion strains, locus YNR049C, strain mso1, active compounds read low 1 | S. cerevisiae deletion strains, locus YNR052C, strain pop2, active compounds read low 1.01 | S. cerevisiae deletion strains, locus YOL006C, strain TOP1, active compounds read low 0.912 | S. cerevisiae deletion strains, locus YOL012C, strain htz1 0.872 | S. cerevisiae deletion strains, locus YOL147C, strain pex11, active compounds read low 1.01 | S. cerevisiae deletion strains, locus YOR001W, strain rrp6, active compounds read low 0.971 | S. cerevisiae deletion strains, locus YOR061W, strain CKA2, active compounds read low 1 | S. cerevisiae deletion strains, locus YOR069W, strain VPS5, active compounds read low 1 | S. cerevisiae deletion strains, locus YOR070C, strain gyp1, active compounds read low 1 | S. cerevisiae deletion strains, locus YOR080W, strain dia2, active compounds read low 1.01 | S. cerevisiae deletion strains, locus YOR083W, strain WHI5 (second series), active compounds read low 1.01 | S. cerevisiae deletion strains, locus YOR083W, strain WHI5, active compounds read low 1.03 | S. cerevisiae deletion strains, locus YOR106W, strain vam3, active compounds read low 1.01 | S. cerevisiae deletion strains, locus YOR136W, strain idh2, active compounds read low 1.01 | S. cerevisiae deletion strains, locus YOR144C, strain elg1, active compounds read low 1.01 | S. cerevisiae deletion strains, locus YOR184W, strain ser1, active compounds read low 1 | S. cerevisiae deletion strains, locus YOR231W, strain MKK1, active compounds read low 1 | S. cerevisiae deletion strains, locus YOR265W, strain rbl2, active compounds read low 1 | S. cerevisiae deletion strains, locus YOR270C, strain vph1, active compounds read low 0.955 | S. cerevisiae deletion strains, locus YOR290C, strain snf2, active compounds read low 1.02 | S. cerevisiae deletion strains, locus YOR316C, strain cot1, active compounds read low 1 | S. cerevisiae deletion strains, locus YPL051W, strain arl3, active compounds read low 0.988 | S. cerevisiae deletion strains, locus YPL078C, strain atp4, active compounds read low 0.974 | S. cerevisiae deletion strains, locus YPL106C, strain sse1, active compounds read low 1.04 | S. cerevisiae deletion strains, locus YPL240C, strain hsp82, active compounds read low 0.998 | S. cerevisiae deletion strains, locus YPL241C, strain CIN2, active compounds read low 1 | S. cerevisiae deletion strains, locus YPL256C, strain CLN2, active compounds read low 0.965 | S. cerevisiae deletion strains, locus YPR119W, strain clb2, active compounds read low 1 | S. cerevisiae deletion strains, locus YPR141C, strain kar3, active compounds read low 1.01 | S. cerevisiae deletion strains, locus YPR163C, strain tif3, active compounds read low 1.02 | S. cerevisiae deletion strains, locus YPR167C, strain met16, active compounds read low 1.02 | S. cerevisiae deletion strains, strain wtn01, active compounds read low 1.02 | S. cerevisiae strains, strain wild type, active compounds read low 0.999
